Experimental data taken from PubChem BioAssay (NCI).
Compounds without any hit were thinned out: in the full panel of roughly 79,000, 15% have a hit. Active and inactive are the calls of the source. Rule as the data show it: active = growth inhibition above about 70%; inactive = the rest.

Assays:
[1] = NCI Yeast Anticancer Drug Screen. Data for the rad52 strain (AID 147);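 also: 0% = growth of vehicle-treated control cultures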; settings: S. cerevisiae rad52 mutant growth inhibition, stronger effect = higher value
How it was run: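 Genetically altered yeast (DNA damage repair defect) treated with compound; inhibition calculated relative to vehicle.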

[2] = NCI Yeast Anticancer Drug Screen. Data for the wt1 strain (AID 149);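 also: 0% = growth of vehicle-treated wt1 cultures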; settings: S. cerevisiae wt1 strain (SPY 50644) growth inhibition, stronger effect = higher value
How it was run: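 Readout: yeast growth inhibition, normalised to vehicle controls, in the wt1 strain exposed to test compounds.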

[3] = NCI Yeast Anticancer Drug Screen. Data for the rad50EPP+ strain (AID 151);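 also: 0% = growth of vehicle-treated control cultures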; settings: S. cerevisiae rad50 mutant strain, stronger effect = higher value
How it was run: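 Strain rad50EPP+; compound exposure; % growth inhibition vs vehicle.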

[4] = NCI Yeast Anticancer Drug Screen. Data for the mgt1 strain (AID 153); settings: S. cerevisiae mgt1 mutant growth inhibition, stronger effect = higher value
How it was run: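 Read-out: yeast growth inhibition vs vehicle control. Strain mgt1, drawn from a panel altered in DNA damage repair or cell cycle control.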

[5] = NCI Yeast Anticancer Drug Screen. Data for the rad50 strain (AID 155);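 also: 0% = growth of vehicle-only cultures of the same strain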; settings: S. cerevisiae rad50 strain growth inhibition, stronger effect = higher value
How it was run: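 Compounds were tested on a yeast strain with an engineered DNA damage repair alteration; the reported value is growth inhibition normalised to vehicle treatment.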

[6] = NCI Yeast Anticancer Drug Screen. Data for the mec2-1 strain (AID 157); settings: S. cerevisiae mec2-1 strain, stronger effect = higher value
How it was run: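 Cells of the genetically defined mec2-1 yeast strain are incubated with test compound. Inhibition of growth is calculated against vehicle-treated controls.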

[7] = NCI Yeast Anticancer Drug Screen. Data for the rad14 strain (AID 159);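 also: 0% = growth of vehicle-treated control cultures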; settings: S. cerevisiae rad14 strain growth inhibition, stronger effect = higher value
How it was run: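 Compound-treated yeast with a defined DNA-repair lesion; growth inhibition normalised to vehicle-treated cultures.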

[8] = NCI Yeast Anticancer Drug Screen. Data for the sgs1 mgt1 strain (AID 161);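 also: 0% = growth of cultures given vehicle only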; settings: S. cerevisiae sgs1 mgt1 strain, stronger effect = higher value
How it was run: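 Mutant yeast exposed to compound; growth scored against vehicle-only wells.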

[9] = NCI Yeast Anticancer Drug Screen. Data for the CLN2oe strain (AID 163);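 also: 0% = growth of vehicle-only control cultures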; settings: S. cerevisiae CLN2oe strain, stronger effect = higher value
How it was run: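 Strain altered in cell-cycle control, incubated with compound; growth compared to solvent-treated controls.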

[10] = NCI Yeast Anticancer Drug Screen. Data for the cln2 rad14 strain (AID 165);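 also: 0% = growth equal to vehicle treated cultures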; settings: S. cerevisiae cln2 rad14 strain, stronger effect = higher value
How it was run: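 The screen exposed genetically defined yeast (cln2 rad14) to test compounds and scored growth inhibition relative to vehicle-treated controls.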

[11] = NCI Yeast Anticancer Drug Screen. Data for the bub3 strain (AID 167); settings: S. cerevisiae bub3 mutant strain, stronger effect = higher value
How it was run: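 Growth of a checkpoint-deficient yeast mutant is measured after compound exposure. Values represent inhibition relative to vehicle.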

[12] = NCI Yeast Anticancer Drug Screen. Data for the wt2 strain (AID 169);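 also: 0% = growth of vehicle-treated yeast cultures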; settings: S. cerevisiae wt2 strain growth inhibition, stronger effect = higher value
How it was run: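 Steps: yeast strain treated with compound; growth recorded; inhibition calculated relative to cultures given vehicle alone.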

[13] = NCI Yeast Anticancer Drug Screen. Data for the mlh1 strain (AID 171);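 also: 0% = growth of vehicle-treated control cultures of the same strain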; settings: S. cerevisiae mlh1 strain growth inhibition, stronger effect = higher value
How it was run: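 Yeast screen: mutant strain plus compound, growth scored against vehicle control wells.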

[14] = NCI Yeast Anticancer Drug Screen. Data for the sgs1 strain (AID 173);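 also: 0% = growth of vehicle-only control cultures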; settings: S. cerevisiae sgs1 mutant, stronger effect = higher value
How it was run: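 Inhibition of yeast growth served as the measure. The mutant strain was treated with each compound, and growth was normalised to cultures receiving vehicle alone.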

[15] = NCI Yeast Anticancer Drug Screen. Data for the mlh1 rad18 strain (AID 175); settings: S. cerevisiae mlh1 rad18 strain growth inhibition, stronger effect = higher value
How it was run: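 Compound-treated yeast growth, normalised to vehicle controls. Strain bears defined DNA repair mutations.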

[16] = NCI Yeast Anticancer Drug Screen. Data for the rad18 strain (AID 177); settings: S. cerevisiae rad18 mutant growth inhibition, stronger effect = higher value
How it was run: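 Inhibition values reflect reduced yeast growth compared with vehicle-treated controls, using a strain engineered with a DNA damage repair defect.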

[17] = at 5.0 µM (retest, dose inferred, filed as 0.5)
[18] = at 50.0 µM (retest, dose inferred, filed as 5.0)

Measured: growth inhibition

CC(=O)ON1C(=O)c2cccc3cccc(c23)C1=O
active: [1]; at 11.0 µM 91% | [1]; at 33.0 µM 97% | [1]; at 100.0 µM 98% | [2]; at 11.0 µM 76% | [2]; at 33.0 µM 96% | [2]; at 100.0 µM 97% | [4]; at 11.0 µM 95% | [4]; at 33.0 µM 97% | [4]; at 100.0 µM 98% | [5]; at 11.0 µM 93% | [5]; at 33.0 µM 97% | [5]; [18] 96% | [5]; at 50.0 µM 81.9% | [5]; at 100.0 µM 98% | [6]; at 11.0 µM 95% | [6]; at 33.0 µM 98% | [6]; [18] 97% | [6]; at 50.0 µM 87.8% | [6]; at 100.0 µM 98% | [7]; at 3.7 µM 95% | [7]; at 11.0 µM 98% | [7]; at 33.0 µM 99% | [7]; at 100.0 µM 99% | [8]; [18] 92% | [8]; at 50.0 µM 90.7% | [9]; at 100.0 µM 77% | [11]; at 33.0 µM 91% | [11]; [18] 96% | [11]; at 50.0 µM 89.5% | [11]; at 100.0 µM 95% | [12]; at 33.0 µM 95% | [12]; at 100.0 µM 99% | [13]; at 3.7 µM 91% | [13]; at 11.0 µM 97% | [13]; at 33.0 µM 99% | [13]; at 100.0 µM 98% | [14]; at 3.7 µM 91% | [14]; at 11.0 µM 97% | [14]; at 33.0 µM 98% | [14]; at 100.0 µM 98% | [15]; [18] 97% | [15]; at 50.0 µM 81.4% | [16]; at 11.0 µM 86% | [16]; at 33.0 µM 97% | [16]; at 100.0 µM 97%
inactive: [1]; at 1.2 µM 13% | [1]; at 3.7 µM 38% | [2]; at 1.2 µM 6% | [2]; at 3.7 µM 17% | [3]; at 1.2 µM -2% | [3]; at 3.7 µM 0% | [3]; at 11.0 µM 0% | [3]; at 33.0 µM 9% | [3]; at 100.0 µM 57% | [4]; at 1.2 µM 8% | [4]; at 3.7 µM 46% | [5]; at 1.2 µM 18% | [5]; at 3.7 µM 57% | [5]; [17] 51% | [6]; at 1.2 µM -4% | [6]; at 3.7 µM 33% | [6]; [17] -3% | [7]; at 1.2 µM 51% | [8]; [17] 22% | [9]; at 1.2 µM 8% | [9]; at 3.7 µM 10% | [9]; at 11.0 µM 11% | [9]; at 33.0 µM 32% | [10]; [17] 23% | [10]; [18] 69% | [10]; at 50.0 µM 29.4% | [11]; at 1.2 µM 2% | [11]; at 3.7 µM 10% | [11]; [17] 69% | [11]; at 11.0 µM 24% | [12]; at 1.2 µM 4% | [12]; at 3.7 µM 2% | [12]; at 11.0 µM 20% | [13]; at 1.2 µM 61% | [14]; at 1.2 µM 44% | [15]; [17] 44% | [16]; at 1.2 µM 15% | [16]; at 3.7 µM 29%
